# Source: PubChem (The Scripps Research Institute Molecular Screening Center)
# The list is not random: actives were taken first. Their share in the collection is about 3.5%.
# MITF primary: MITF inhibitors, primary screen, biochemical, AlphaScreen, human. hit rate 0.91% among 650,000. Microphthalmia-associated transcription factor (Homo sapiens), O75030. inhibition, % at 2.6 µM. AlphaScreen MITF homodimerization, bead proximity signal; in the data active = inhibition above about 50%;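 note: 0% = vehicle wells with protein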
# Target sequence (O75030 whole entry, looked up): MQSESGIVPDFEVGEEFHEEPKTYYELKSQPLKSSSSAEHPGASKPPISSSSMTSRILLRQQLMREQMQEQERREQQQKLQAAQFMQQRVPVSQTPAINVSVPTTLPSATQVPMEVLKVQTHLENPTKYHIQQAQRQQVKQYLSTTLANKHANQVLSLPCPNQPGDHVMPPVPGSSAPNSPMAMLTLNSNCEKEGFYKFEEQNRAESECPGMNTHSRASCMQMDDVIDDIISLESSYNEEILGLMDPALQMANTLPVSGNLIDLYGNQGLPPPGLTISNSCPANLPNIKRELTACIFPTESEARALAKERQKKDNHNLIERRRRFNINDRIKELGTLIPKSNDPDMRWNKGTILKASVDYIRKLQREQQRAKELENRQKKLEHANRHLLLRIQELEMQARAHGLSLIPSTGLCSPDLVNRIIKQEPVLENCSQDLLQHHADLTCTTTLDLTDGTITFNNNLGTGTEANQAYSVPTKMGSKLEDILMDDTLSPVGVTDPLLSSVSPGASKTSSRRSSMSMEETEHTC
# TEAD-YAP inh: TEAD-YAP interaction inhibition, primary screen, TEAD-YAP interaction inhibitor project, luminescence, HEK-TIYL cells; TEAD-Gal4/YAP UAS-luciferase luminescence; hit rate 1.4% among 640,000; inhibition, % at 9.12 µM; in the data active = inhibition above about 32%;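 note: 0% = median of test compound wells and 100% = reference inhibitor wells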
# FBW7 act: FBW7 E3 ligase activators, primary screen, biochemical, AlphaScreen, human | normalized activity (activation), % at 26.1 µM | F-box/WD repeat-containing protein 7 (Homo sapiens), Q969H0 | AID 1259310, 2017 | AlphaScreen FBW7–phospho-cyclin E peptide binding, activator screen | hit rate 0.13% among 650,000; in the data active = normalized activity above about 1.9%;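 note: purified mutant Fbw7 with reduced substrate affinity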
# GPR151 ag: activators of human GPR151, primary screen, cell-based, PathHunter beta-arrestin, luminescence | G-protein coupled receptor 151 (Homo sapiens), Q8TDV0 | hit rate 1% among 650,000 | activation, % at 11.2 µM | PathHunter beta-arrestin GPR151 cells; in the data active = activation above about 4.9%;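 note: 0% = median of compound wells and 100% = cells with positive control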
# GPR151 confirm: GPR151 activators, triplicate retest, confirmation, cell-based, PathHunter beta-arrestin, luminescence | shares compounds with GPR151 ag | activation, % at 11.2 µM | GPR151 PathHunter beta-arrestin cells, 90 min; % of EA-reagent control over plate median | 6,700 tested, under 10 active;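 active = mean percent activation across replicates above the confirmation screen cutoff of 4.91%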
# GPR119 counter: GPR119 activators in beta-arrestin cells, counter-screen for GPR151 activator project, cell-based, PathHunter beta-arrestin, luminescence, triplicate. shares compounds with GPR151 ag. hit rate 0.3% among 6,700. activation, % at 11.2 µM. 90 min; 0 = compound-well median, 100 = enzyme-acceptor control;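 active = mean percent activation in the counterscreen above 29.09%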;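 note: counterscreen on off-target GPR119 to flag nonselective hits from the GPR151 activator screen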
# Starred values were filed as active, the others as inactive; · = no result shown.
SMILES,MITF primary,TEAD-YAP inh,FBW7 act,GPR151 ag,GPR151 confirm,GPR119 counter
CCOC(=O)c1ccc(N2NC(=O)/C(=C/c3ccc(C)o3)C2=O)cc1,5,7,0,1,·,·
N#Cc1ccc(C(=O)NCc2nc(-c3ccncc3)n[nH]2)cc1,15,8,0,5.3*,0,-1
Cc1cc2ccccc2c(=O)n1CC(=O)NCCCN1CCN(C)CC1,12,-1,1,-1,·,·
CN(C)CCCN(C(=O)c1ccc2c(c1)OCCO2)c1nc2c(F)cc(F)cc2s1,15,-27,0,0,·,·
C/C(=N\NC(=O)c1cc(-c2ccco2)[nH]n1)c1ccc(O)cc1,9,6,0,7.4*,0,11
Cc1cc(NC(=O)C(=O)NC(C)C)ccc1Br,21,-60,0,6.4*,-1,-8
Cc1cc(OCC(=O)NCC(C)CN(C)C)ccc1Cl (centres undefined),-12,-4,0,5.8*,2,14
O=C(Cc1ccccc1)NCC(=O)OCc1ccccc1,-2,7,0,6.3*,0,-3
CCOC(=O)c1cccc(Nc2c(-c3ccc(C)c(C)c3)c(=O)c2=O)c1,2,-4,0,12*,1,-2
O=C(NNC(=S)Nc1ccccc1Cl)C1CC1,5,6,0,6.0*,1,9
CCOC(=O)c1c(NC(=O)c2cc(Cl)ccc2[N+](=O)[O-])sc(C)c1C,-2,-5,0,0,·,·
COC(=O)c1ccccc1NC(=O)c1cccc(Cl)c1,17,-2,0,0,·,·
Oc1ccc(Br)cc1C1CC(c2cccc(Br)c2)=NC(c2ccc(Cl)cc2Cl)N1 (centres undefined),6,10,0,-3,·,·
Cn1c(=O)c2c(nc(Cl)n2Cc2ccc(Cl)cc2)n(C)c1=O,7,-7,0,10*,0,3
O=C(NCC1CCC2(CCN(C(=O)c3cc4ccccc4[nH]3)CC2)O1)c1ccccc1F (centres undefined),14,7,0,0,·,·
Cc1ccc(NC(=O)CN2C(=O)C(C)(C)Oc3ccc(C(=O)NC(C)C)cc32)cc1,-6,-7,0,1,·,·
O=C(Cn1cncn1)N1CCN(c2ncccn2)CC1,-3,-6,0,7.0*,0,10
CC(=O)n1cc(/C=c2\sc3nc4cc(C)c(C)cc4n3c2=O)c(-c2ccc(F)cc2)n1,-12,-7,0,6.1*,1,-7
COc1cc([N+](=O)[O-])ccc1NC(=O)c1ccco1,12,-7,0,-1,·,·
CC(C)c1ccc(NC(=O)c2ccc(F)c(S(=O)(=O)NC3CCCCCC3)c2)cc1,-3,11,0,1,·,·
O=C(O)c1ccc(CN2CCN(c3ccc([N+](=O)[O-])cc3)CC2)cc1,-7,14,0,0,·,·
CCn1cc(C(=O)N2CCN(c3ccccc3OC)CC2)c(=O)c2ccc(C)nc21,1,-1,0,0,·,·
C=CCn1c(=O)c2ccccc2n2c(SCC(=O)Nc3ccccc3C(=O)OC)nnc12,-7,1,0,5.0*,0,-6
COc1ccc(N(CCN2C(=O)c3cccc4c(Br)ccc(c34)C2=O)C(=O)c2cc(C)cc(C)c2)cc1,-6,-3,1,2,·,·
COc1cc2nc(Nc3ccccn3)nc(Nc3ccc(Oc4ccccc4)cc3)c2cc1OC,-6,-6,0,-2,·,·
SMILES,MITF primary,TEAD-YAP inh,FBW7 act,GPR151 ag,GPR151 confirm,GPR119 counter
CCCCNC(=O)Cc1cn(C)c2ccccc12,3,-26,0,5.1*,1,7
O=[N+]([O-])c1ccc(S(=O)(=O)N2CCN(C3CCCCCC3)CC2)cc1,38,0,0,0,·,·
COc1cc(/C=C(\C#N)C(=O)NC2CC2)cc(OC)c1O,14,4,0,0,·,·
CC(C)(CO)CN1CCCC(C(=O)Nc2cccc(-c3ccc(F)cc3)c2)C1 (centres undefined),-18,-5,1,6.2*,-1,-15
O=C(CCCCCn1c(=S)[nH]c2cc3c(cc2c1=O)OCO3)NCc1cccnc1,0,-5,0,5.9*,2,6
COc1ccc(-n2c(CNC(=O)c3cccs3)n[nH]c2=S)cc1,-1,2,0,0,·,·
COC(=O)COc1ccc(S(=O)(=O)NCCC2=CCCCC2)cc1C,2,-1,0,30*,0,2
COc1ccc(C(=O)N/C(=C/c2ccccc2)C(=O)NC(C)C(=O)O)cc1 (centres undefined),11,3,0,8.7*,1,11
CCN(CC)CCNC(=O)CN1CC(=O)N2CCCC2C1=O (centres undefined),4,-3,0,5.9*,0,5
CC(=O)c1ccc(NC(=O)CCC(=O)OC2CCC(C)CC2)cc1 (centres undefined),27,-10,1,-2,·,·
COc1ccccc1C(=O)OCC(=O)Nc1ccc(C#N)cc1,17,-9,0,6.1*,1,1
COc1cc(C(=O)Nc2cc(C(=O)N3CCN(c4ccccc4)CC3)ccc2N2CC3CC(C2)c2cccc(=O)n2C3)cc(OC)c1OC (centres undefined),12,6,0,5.5*,-1,3
CCCOc1ccc(C(N)=O)cc1OC,21,4,0,5.6*,1,7
Cc1ccc(-n2ncc3c(SCC(=O)Nc4ccc(C(N)=O)cc4)ncnc32)c(C)c1,3,8,0,5.3*,1,0
C=CCn1c(SCC(=O)NC2CCCCC2)nnc1-c1ccc(OC)cc1,-11,0,0,1,·,·
Cc1ccc2cc(CN(CCCO)C(=O)Nc3ccc(F)cc3)c(=O)[nH]c2c1C,-4,-15,0,0,·,·
CC1(C)Cc2c(sc3nc(-c4cc5ccccc5o4)n(N)c(=O)c23)CO1,2,-12,0,6.4*,0,-2
O=[N+]([O-])c1ccc2c(c1)C1C=CCC1C(c1ccc(F)cc1)N2 (centres undefined),0,9,0,0,·,·
COc1ccc2nc(C)n3c4ccccc4c(NC(C)=O)c3c2c1,4,13,0,0,·,·
